We go through three molecules from ChEMBL document CHEMBL1961873, “Compounds: GSK PKIS; Assays: Nanosyn kinase panel” (2012).

Test [1] concerns Epidermal growth factor receptor (Homo sapiens), P00533 [T790M]. The following applies: at 1 µM.
For test [2], the system named is Epidermal growth factor receptor (Homo sapiens), P00533 [L858R,T790M]. The following applies: at 0.1 µM.
For test [3] the test system is unchanged. As to conditions: at 1 µM.
Test [4] addresses Ephrin type-A receptor 2 (Homo sapiens) (UniProt P29317). As to conditions: at 0.1 µM.
The target is the same in test [5]. The following applies: at 1 µM.
The target of test [6] is T1, Ephrin type-A receptor 3 (Homo sapiens) (UniProt P29320).
T1 sequence (whole entry): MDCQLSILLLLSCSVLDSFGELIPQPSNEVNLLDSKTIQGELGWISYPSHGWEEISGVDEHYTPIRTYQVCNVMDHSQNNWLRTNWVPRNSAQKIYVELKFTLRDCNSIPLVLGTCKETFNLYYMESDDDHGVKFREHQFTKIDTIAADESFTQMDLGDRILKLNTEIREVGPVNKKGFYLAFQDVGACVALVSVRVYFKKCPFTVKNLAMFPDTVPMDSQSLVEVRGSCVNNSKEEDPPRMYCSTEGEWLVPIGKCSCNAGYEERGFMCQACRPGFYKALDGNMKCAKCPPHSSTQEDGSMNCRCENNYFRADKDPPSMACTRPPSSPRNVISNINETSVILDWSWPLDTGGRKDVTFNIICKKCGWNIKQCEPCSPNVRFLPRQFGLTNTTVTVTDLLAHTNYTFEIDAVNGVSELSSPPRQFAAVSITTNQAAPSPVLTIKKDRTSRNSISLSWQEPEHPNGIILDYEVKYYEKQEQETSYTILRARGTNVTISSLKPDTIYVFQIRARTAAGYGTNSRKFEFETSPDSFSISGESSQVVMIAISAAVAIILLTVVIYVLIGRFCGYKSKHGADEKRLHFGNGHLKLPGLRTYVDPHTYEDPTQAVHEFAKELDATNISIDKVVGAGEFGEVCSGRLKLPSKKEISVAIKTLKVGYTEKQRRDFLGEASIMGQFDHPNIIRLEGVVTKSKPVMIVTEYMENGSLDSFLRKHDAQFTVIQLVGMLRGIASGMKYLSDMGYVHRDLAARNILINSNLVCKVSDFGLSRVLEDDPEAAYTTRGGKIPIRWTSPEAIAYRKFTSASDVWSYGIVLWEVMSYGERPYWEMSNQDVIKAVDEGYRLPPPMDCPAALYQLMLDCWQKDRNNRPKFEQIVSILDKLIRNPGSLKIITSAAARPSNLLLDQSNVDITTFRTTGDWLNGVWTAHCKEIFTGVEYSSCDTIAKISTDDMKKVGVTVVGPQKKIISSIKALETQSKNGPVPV
As to conditions: at 0.1 µM.

Test [7] addresses T1, Ephrin type-A receptor 3 (Homo sapiens). The following applies: at 1 µM.
Test [8] concerns the target Ephrin type-A receptor 4 (Homo sapiens) (UniProt P54764). As to conditions: at 0.1 µM.
For test [9] the target is unchanged. As to conditions: at 1 µM.
The target in test [10] is T2, Ephrin type-B receptor 2 (Homo sapiens) (UniProt P29323).
T2 sequence (whole entry): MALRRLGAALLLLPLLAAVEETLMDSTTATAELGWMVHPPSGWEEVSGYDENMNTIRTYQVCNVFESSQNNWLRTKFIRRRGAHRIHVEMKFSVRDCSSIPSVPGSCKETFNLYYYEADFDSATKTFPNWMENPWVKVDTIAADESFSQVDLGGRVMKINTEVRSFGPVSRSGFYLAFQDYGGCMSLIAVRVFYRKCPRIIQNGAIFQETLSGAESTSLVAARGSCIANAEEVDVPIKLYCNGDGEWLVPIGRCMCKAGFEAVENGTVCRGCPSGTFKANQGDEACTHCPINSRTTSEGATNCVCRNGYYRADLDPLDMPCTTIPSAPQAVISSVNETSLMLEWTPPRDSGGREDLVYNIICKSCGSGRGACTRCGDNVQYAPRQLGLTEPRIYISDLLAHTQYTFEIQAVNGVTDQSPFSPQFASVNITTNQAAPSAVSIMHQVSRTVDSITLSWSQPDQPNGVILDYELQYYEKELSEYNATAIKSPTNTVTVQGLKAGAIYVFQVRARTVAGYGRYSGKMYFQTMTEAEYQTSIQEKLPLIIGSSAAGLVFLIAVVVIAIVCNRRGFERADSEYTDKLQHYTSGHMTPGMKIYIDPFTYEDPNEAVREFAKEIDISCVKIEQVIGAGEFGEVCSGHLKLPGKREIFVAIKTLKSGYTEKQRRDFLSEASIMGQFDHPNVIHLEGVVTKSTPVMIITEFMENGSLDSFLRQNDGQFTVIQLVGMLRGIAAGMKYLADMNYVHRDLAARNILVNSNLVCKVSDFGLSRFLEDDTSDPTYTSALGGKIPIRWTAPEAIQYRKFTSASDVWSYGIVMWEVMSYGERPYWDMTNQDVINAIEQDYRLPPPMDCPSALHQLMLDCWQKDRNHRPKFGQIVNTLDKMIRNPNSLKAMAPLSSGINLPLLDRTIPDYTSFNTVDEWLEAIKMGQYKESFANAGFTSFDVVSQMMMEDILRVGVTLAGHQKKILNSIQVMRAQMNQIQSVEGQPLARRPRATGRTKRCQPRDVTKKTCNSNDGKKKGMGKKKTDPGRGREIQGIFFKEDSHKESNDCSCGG
The following applies: at 0.1 µM.

Test [11] concerns the target T2, Ephrin type-B receptor 2 (Homo sapiens). As to conditions: at 1 µM.
The target in test [12] is T3, Ephrin type-B receptor 3 (Homo sapiens) (UniProt P54753).
T3 sequence (whole entry): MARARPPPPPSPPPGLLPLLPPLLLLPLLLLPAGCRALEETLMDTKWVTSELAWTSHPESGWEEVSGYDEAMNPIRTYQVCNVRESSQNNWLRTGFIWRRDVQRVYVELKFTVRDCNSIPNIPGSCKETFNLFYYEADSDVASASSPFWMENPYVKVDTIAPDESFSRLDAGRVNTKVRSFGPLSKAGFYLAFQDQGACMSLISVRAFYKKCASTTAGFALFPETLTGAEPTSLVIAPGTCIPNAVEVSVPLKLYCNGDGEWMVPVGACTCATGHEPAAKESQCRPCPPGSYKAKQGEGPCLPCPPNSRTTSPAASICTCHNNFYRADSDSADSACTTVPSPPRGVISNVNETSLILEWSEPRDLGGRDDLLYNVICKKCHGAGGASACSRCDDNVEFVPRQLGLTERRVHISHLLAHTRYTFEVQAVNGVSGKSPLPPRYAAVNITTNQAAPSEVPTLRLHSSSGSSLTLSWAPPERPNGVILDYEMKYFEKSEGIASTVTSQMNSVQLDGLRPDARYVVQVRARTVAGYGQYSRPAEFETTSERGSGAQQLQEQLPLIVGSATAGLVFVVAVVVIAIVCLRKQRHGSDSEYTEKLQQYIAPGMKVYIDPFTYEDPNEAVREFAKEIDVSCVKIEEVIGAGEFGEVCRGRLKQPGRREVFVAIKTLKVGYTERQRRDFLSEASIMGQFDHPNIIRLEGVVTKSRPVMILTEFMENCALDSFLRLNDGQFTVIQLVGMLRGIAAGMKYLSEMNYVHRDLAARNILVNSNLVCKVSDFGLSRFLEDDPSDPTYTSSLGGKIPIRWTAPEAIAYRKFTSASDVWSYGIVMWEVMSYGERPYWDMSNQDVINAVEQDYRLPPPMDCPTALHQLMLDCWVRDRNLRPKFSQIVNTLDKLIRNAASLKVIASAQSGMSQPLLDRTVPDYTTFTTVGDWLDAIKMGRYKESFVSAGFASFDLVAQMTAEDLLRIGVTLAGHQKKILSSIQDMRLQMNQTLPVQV
As to conditions: at 0.1 µM.

Test [13] has as its target T3, Ephrin type-B receptor 3 (Homo sapiens). The following applies: at 1 µM.
The target in test [14] is T4, Ephrin type-B receptor 4 (Homo sapiens) (UniProt P54760).
T4 sequence (whole entry): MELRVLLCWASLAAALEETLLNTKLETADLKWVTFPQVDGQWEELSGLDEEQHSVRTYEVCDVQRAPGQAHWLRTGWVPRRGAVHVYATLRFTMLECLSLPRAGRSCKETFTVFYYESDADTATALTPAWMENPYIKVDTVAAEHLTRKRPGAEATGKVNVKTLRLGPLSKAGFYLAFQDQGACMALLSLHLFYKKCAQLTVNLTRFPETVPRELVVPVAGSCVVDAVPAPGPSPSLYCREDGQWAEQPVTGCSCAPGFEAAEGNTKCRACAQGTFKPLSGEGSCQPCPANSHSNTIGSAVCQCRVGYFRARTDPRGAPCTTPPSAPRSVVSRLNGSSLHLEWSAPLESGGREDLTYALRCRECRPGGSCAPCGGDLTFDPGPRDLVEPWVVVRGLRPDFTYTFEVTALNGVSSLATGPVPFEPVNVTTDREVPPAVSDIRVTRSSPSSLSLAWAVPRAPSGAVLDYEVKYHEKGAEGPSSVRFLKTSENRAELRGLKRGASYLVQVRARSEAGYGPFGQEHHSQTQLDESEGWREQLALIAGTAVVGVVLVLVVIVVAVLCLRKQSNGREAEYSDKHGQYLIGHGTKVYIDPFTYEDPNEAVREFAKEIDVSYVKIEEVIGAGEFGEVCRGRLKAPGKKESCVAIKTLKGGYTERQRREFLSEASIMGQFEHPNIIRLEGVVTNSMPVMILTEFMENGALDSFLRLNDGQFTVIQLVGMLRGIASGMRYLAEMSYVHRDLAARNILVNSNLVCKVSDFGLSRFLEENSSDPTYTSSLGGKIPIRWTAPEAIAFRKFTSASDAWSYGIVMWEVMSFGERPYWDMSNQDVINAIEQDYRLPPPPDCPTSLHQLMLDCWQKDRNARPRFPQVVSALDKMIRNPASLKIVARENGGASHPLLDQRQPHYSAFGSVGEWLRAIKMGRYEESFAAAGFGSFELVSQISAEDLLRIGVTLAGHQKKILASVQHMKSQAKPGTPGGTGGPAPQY
The following applies: at 0.1 µM.

The target of test [15] is T4, Ephrin type-B receptor 4 (Homo sapiens). As to conditions: at 1 µM.
Test [16] concerns the target Receptor tyrosine-protein kinase erbB-2 (Homo sapiens) (UniProt P04626). As to conditions: at 0.1 µM.
Test [17] has the same target. The following applies: at 1 µM.
In test [18] the target is Receptor tyrosine-protein kinase erbB-4 (Homo sapiens) (UniProt Q15303). As to conditions: at 0.1 µM.
For test [19] the target is unchanged. The following applies: at 1 µM.
Test [20] deals with Tyrosine-protein kinase Fer (Homo sapiens) (UniProt P16591). The following applies: at 0.1 µM.

Structures are written as SMILES.

Sequence of Tyrosine-protein kinase Fer (Homo sapiens) (P16591 whole entry, looked up): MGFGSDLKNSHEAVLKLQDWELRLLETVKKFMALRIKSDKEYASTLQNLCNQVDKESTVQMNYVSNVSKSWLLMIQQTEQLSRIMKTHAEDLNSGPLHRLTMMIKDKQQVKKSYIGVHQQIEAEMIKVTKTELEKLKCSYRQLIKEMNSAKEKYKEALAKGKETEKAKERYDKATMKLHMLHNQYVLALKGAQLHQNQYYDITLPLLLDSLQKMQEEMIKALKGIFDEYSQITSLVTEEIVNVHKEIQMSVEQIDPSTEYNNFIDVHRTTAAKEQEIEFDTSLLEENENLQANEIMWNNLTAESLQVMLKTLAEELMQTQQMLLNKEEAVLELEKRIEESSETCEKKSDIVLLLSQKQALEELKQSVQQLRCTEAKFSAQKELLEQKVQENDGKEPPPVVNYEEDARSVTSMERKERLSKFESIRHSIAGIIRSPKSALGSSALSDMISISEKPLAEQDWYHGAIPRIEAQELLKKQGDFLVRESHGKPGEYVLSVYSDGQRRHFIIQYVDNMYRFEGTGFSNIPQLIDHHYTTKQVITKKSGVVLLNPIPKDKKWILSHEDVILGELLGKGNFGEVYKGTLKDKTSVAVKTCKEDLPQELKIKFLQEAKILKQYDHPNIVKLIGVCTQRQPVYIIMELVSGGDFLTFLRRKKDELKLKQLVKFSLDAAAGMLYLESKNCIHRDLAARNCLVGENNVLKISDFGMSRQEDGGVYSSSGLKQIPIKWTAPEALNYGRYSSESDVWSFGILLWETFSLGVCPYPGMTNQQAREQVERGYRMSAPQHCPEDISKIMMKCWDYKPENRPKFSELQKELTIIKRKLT
Sequence of Receptor tyrosine-protein kinase erbB-2 (Homo sapiens) (P04626 whole entry): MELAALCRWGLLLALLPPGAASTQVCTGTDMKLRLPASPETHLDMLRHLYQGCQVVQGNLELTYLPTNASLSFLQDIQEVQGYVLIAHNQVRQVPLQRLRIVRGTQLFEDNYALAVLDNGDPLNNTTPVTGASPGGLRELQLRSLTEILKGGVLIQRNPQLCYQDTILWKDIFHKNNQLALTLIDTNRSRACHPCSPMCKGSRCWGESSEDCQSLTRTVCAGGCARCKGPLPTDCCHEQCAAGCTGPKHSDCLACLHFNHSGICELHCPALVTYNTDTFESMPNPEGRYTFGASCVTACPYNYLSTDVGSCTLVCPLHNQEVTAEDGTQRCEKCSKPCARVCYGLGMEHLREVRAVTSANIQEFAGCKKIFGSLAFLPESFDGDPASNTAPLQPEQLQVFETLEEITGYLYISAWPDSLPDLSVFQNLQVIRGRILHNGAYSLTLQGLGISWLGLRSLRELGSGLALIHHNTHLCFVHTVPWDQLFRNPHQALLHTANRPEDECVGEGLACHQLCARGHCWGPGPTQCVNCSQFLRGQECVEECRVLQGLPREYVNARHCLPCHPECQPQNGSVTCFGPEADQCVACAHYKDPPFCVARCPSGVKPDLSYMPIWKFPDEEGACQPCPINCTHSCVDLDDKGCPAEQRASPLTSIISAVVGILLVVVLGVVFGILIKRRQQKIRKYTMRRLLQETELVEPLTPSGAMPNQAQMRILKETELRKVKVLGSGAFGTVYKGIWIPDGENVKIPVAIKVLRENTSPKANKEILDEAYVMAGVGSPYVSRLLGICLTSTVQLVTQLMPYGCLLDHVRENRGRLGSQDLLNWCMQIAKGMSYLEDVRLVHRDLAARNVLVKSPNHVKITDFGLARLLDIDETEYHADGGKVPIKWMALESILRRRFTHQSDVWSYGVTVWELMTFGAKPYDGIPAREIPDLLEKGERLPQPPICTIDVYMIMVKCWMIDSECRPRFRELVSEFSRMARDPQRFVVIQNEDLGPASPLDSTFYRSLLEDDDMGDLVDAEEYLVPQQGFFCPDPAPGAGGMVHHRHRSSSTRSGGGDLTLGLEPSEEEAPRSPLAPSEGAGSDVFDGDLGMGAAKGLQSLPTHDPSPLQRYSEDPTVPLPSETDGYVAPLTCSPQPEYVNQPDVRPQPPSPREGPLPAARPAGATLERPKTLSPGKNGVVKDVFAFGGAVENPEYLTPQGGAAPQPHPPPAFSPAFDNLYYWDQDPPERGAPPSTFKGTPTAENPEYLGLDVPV
Sequence of Ephrin type-A receptor 4 (Homo sapiens) (P54764 whole entry): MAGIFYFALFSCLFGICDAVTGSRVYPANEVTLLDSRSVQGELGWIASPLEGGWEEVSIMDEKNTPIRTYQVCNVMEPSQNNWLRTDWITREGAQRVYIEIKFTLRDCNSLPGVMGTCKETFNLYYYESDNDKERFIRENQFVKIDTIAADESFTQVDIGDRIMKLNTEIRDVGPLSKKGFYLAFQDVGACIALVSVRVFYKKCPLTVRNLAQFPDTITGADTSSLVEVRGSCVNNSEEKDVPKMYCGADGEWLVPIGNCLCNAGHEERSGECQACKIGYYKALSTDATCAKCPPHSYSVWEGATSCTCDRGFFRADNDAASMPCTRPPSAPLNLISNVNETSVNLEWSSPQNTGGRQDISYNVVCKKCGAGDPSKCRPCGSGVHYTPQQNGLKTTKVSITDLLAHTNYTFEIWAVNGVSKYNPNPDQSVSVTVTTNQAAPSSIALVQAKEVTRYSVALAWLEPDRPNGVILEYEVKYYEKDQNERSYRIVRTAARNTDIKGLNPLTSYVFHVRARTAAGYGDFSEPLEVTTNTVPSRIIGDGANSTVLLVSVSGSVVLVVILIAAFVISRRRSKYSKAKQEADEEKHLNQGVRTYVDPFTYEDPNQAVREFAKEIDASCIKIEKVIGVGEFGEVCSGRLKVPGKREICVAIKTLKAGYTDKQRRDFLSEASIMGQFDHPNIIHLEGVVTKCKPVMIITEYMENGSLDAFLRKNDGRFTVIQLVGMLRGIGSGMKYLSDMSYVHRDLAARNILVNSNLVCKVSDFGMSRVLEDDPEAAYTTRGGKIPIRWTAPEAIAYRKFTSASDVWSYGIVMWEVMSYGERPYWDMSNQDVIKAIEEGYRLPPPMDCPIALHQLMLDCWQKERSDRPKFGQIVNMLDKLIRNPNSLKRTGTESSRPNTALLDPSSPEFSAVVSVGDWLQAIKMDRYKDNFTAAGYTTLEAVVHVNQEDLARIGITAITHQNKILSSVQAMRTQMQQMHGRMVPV
Sequence of Receptor tyrosine-protein kinase erbB-4 (Homo sapiens) (Q15303 whole entry): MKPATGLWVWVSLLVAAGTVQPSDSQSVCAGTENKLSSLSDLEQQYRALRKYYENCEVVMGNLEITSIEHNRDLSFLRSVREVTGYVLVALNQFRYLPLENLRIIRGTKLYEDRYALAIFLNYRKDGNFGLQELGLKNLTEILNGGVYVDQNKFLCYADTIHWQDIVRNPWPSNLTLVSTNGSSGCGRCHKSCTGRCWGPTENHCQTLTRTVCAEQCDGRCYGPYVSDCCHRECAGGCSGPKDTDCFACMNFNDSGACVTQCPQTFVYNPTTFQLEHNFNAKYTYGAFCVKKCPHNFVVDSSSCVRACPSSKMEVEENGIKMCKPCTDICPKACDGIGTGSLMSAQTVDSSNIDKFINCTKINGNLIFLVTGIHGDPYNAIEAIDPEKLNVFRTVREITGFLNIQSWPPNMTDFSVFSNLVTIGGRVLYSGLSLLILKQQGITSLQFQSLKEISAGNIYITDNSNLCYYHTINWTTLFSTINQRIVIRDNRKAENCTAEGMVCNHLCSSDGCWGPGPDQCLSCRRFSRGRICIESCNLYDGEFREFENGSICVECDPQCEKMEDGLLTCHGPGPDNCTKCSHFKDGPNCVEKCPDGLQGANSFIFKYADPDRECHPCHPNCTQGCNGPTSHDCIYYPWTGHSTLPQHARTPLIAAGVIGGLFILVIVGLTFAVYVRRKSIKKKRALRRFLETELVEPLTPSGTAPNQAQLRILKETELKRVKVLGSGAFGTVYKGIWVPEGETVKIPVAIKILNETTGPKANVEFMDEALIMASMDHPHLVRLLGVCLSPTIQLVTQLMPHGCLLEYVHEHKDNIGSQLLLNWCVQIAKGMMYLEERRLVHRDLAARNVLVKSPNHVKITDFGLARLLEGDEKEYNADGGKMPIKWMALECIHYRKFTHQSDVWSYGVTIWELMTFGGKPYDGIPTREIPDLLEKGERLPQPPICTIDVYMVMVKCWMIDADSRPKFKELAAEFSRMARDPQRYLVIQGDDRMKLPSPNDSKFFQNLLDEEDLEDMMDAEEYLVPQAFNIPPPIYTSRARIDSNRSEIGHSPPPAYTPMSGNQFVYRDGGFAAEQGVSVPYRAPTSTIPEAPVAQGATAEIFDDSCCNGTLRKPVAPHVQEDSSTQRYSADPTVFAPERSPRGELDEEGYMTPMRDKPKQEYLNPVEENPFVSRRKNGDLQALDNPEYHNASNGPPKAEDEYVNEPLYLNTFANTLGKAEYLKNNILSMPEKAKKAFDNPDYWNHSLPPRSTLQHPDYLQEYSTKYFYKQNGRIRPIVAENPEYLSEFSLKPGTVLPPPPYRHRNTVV

`Nc1nccc(-c2c(-c3ccc(F)cc3)ncn2C2CCC(O)CC2)n1` (stereo not given): the inhibition is 0.86% in [1]; 1.94% in test [2]; 15.4% in test [3]; 0.36% in [4]; 2.11% in test [5]; -4.93% in test [6]. Besides, the inhibition in test [7] was -1.48%; in test [8], -4.75%; in test [9], 14.5%; in test [10], 7.37%; in [11] it was 35.9%; in [12] it was 1.08%. The inhibition in test [13] was 32.1%; in test [14], 2.5%; in test [15], 14.7%; in test [16], -3.17%; in test [17] it was 4.64%; in test [18] it was 6.79%. For the same molecule, the inhibition was 45.9% in test [19] and 5.39% in [20].
For `COc1ccc2ncn(-c3cc(O[C@H](C)c4ccccc4Cl)c(C(N)=O)s3)c2c1`, the inhibition in [1] is 1.63%; in test [2] it was 1.69%; in test [3] it was 4.57%; in [4], -1.86%; in test [5], -2.71%; in test [6] it was -1.12%. Moreover, the inhibition was determined as 1.39% in test [7]; 6.03% in [8]; 9.66% in test [9]; 6.75% in [10]; 12% in test [11]; 0.01% in test [12]. Further, the inhibition in [13] is 0.43%; in test [14] it was -2.13%; in test [15] it was -1.28%; in test [16], 2.78%; in [17], 2.8%; in [18], 1.62%. The inhibition worked out at 4.43% in [19] and 2.82% in [20].
In the case of `COc1cc(Nc2ncc3c(C)nc(-c4cccc(C(F)(F)F)c4)n3n2)cc(OC)c1OC`, the inhibition in [1] was 5.56%; in test [2], -1.07%; in [3] it was 5.23%; in test [4] it was 4.32%; in [5], 17.5%; in [6] it was 6.02%. Further, the inhibition is 10.7% in test [7]; 22.4% in test [8]; 56.1% in test [9]; 17.1% in test [10]; 57.1% in test [11]; 6.46% in test [12]. Also, the inhibition came to 3.53% in test [13]; 5.85% in test [14]; 31.1% in test [15]; 0.82% in test [16]; 3.68% in test [17]; 5.34% in test [18]. Further, the results for the inhibition in [19] and in test [20] were 8.32% and 3.27%, respectively.
